{"source": "PubChem BioAssay AID430", "about": "(Sanford-Burnham Center for Chemical Genomics, 2006)", "note": "Screen size: about 63,000 compounds; about 1,100 (1.7%) were called active. Cut-off read from the data, not from the text of the source: active = cytotoxicity above about 50%; inactive = the rest. Many of the other results were omitted from the sample, so actives are more common in it than they were. Potency and affinity values are given separately.", "data": [{"assay": "cytotoxicity in HPDE-C7 cells, cell-based, fluorescence, HTS (AID 430);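 note: cells exposed to compound for 48 hours before viability readout; 0% = vehicle and 100% = reference cytotoxic drug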", "conditions": "HPDE-C7 pancreatic duct cells viability, at 10 µM, stronger effect = higher value", "values": [{"smiles": "COc1cc(C(=O)Nc2cccc(-c3nncn3C)c2)cc(OC)c1OC", "cytotoxicity": "-13.4% (inactive)"}, {"smiles": "COc1cc(C)c(C(C)C)cc1S(=O)(=O)N1CCN(C)CC1", "cytotoxicity": "-22.7% (inactive)"}, {"smiles": "Cc1oc(-c2ccccc2F)nc1CS(=O)CC(=O)NCc1cccs1", "note": "(stereo not drawn)", "cytotoxicity": "-2.6% (inactive)"}, {"smiles": "CCC(c1nnnn1CCc1ccccc1)N(Cc1ccco1)Cc1cc2cc(C)cc(C)c2[nH]c1=O", "note": "(stereo not drawn)", "cytotoxicity": "10.7% (inactive)"}, {"smiles": "O=C(O)c1cccc(Nc2nc(N3CCOCC3)nc(N3CCOCC3)n2)c1", "cytotoxicity": "-10% (inactive)"}, {"smiles": "CSc1nnc2c(n1)OC(C1CC=C(C)CC1)Nc1ccccc1-2", "note": "(stereo not drawn)", "cytotoxicity": "2.9% (inactive)"}, {"smiles": "Nc1nc(CSc2ncn(-c3ccccc3)n2)cs1", "cytotoxicity": "15.3% (inactive)"}, {"smiles": "CCOC(=O)CSC1=C(C#N)C(c2ccc(C)o2)CC(=O)N1", "note": "(stereo not drawn)", "cytotoxicity": "68.5% (active)"}, {"smiles": "O=C(c1ccc(COc2ccccc2Cl)o1)N1CCN(Cc2ccc3c(c2)OCO3)CC1", "cytotoxicity": "87.5% (active)"}, {"smiles": "Cc1ccnc(Sc2nc3c(c(=O)[nH]c(=O)n3C)n2CCCc2ccccc2)n1", "cytotoxicity": "-9.5% (inactive)"}, {"smiles": "CCCCCCNS(=O)(=O)c1ccc(Cl)s1", "cytotoxicity": "-26.3% (inactive)"}, {"smiles": "Cc1ccccc1Cc1c(C)nc2c(C(=O)N3CCN(Cc4ccc5c(c4)OCO5)CC3)cnn2c1C", "cytotoxicity": "-6.7% (inactive)"}, {"smiles": "CCCCNC(=O)c1c(N)n(/N=C/c2ccccn2)c2nc3ccccc3nc12", "cytotoxicity": "50.5% (active)"}, {"smiles": "N#C/C(C(=O)c1ccccc1)=C1/CCCN1", "cytotoxicity": "10.8% (inactive)"}, {"smiles": "Cn1c(OCc2cccnc2)nc2c1c(=O)n(Cc1ccccc1)c(=O)n2C", "cytotoxicity": "25% (inactive)"}, {"smiles": "Cc1cccc(C)c1NC1=NC(C)(C)N=C(N)N1", "cytotoxicity": "10.8% (inactive)"}, {"smiles": "CCOC(=O)Cc1nnc2c(Nc3ccc(C)cc3)nc3nonc3n12", "cytotoxicity": "-35.8% (inactive)"}, {"smiles": "CCN(CCN(C)C)C(=O)Cn1ncc2c1-c1cc(C)ccc1OC2", "cytotoxicity": "-7.1% (inactive)"}, {"smiles": "Cc1cc(C)n(-c2ccc(C(=O)NC(C)C)cc2)n1", "cytotoxicity": "-1% (inactive)"}, {"smiles": "Cc1nc(N2CCN(c3ccccc3)CC2)[nH]c(=O)c1Cc1cccc2ccccc12", "cytotoxicity": "7.5% (inactive)"}, {"smiles": "COC(=O)c1ccc(C)c(NS(=O)(=O)c2ccc3c(c2)OCCO3)c1", "cytotoxicity": "62.8% (active)"}, {"smiles": "COc1cccc2cc(C(=O)N3CCC(C)CC3)c(=O)oc12", "cytotoxicity": "36.9% (inactive)"}, {"smiles": "CC(C)(C)C1CCC2(CC1)C(C#N)=C(SCC(=O)NC1CCCCC1)NC(=O)C2C#N", "note": "(stereo not drawn)", "cytotoxicity": "58.7% (active)"}, {"smiles": "Oc1ccccc1-c1cc(-c2ccccc2Cl)[nH]n1", "cytotoxicity": "-4.7% (inactive)"}, {"smiles": "CCCOc1ccc(NC2=CC(=O)CC(C)(C)C2)cc1", "cytotoxicity": "-2.4% (inactive)"}, {"smiles": "CC(C)c1nnc(NC(=O)CSc2nc3ccccc3s2)s1", "cytotoxicity": "-8.4% (inactive)"}, {"smiles": "Cc1ccc2c(c1)nnn2C1CCN(C(=O)C2CCCCC2)CC1", "cytotoxicity": "-12.5% (inactive)"}, {"smiles": "COC(=O)c1ccc(CSc2nnc(Nc3ccccc3OC)s2)o1", "cytotoxicity": "43.6% (inactive)"}, {"smiles": "COc1cccc(C2=NOC(C(=O)NC(C)C)C2)c1", "note": "(stereo not drawn)", "cytotoxicity": "-3.9% (inactive)"}, {"smiles": "CCOC(=O)c1sc(NC(=O)CSc2nc3c(cc2C#N)CCCCCC3)c(C#N)c1C", "cytotoxicity": "79.6% (active)"}, {"smiles": "Cc1cccc(-n2nnnc2SCC(=O)c2cc(C)n(CC3CCCO3)c2C)c1", "note": "(stereo not drawn)", "cytotoxicity": "-31.6% (inactive)"}, {"smiles": "Cc1cccc(-n2c(SCC(=O)Nc3nonc3C)nnc2-c2ccoc2C)c1", "cytotoxicity": "-16.1% (inactive)"}, {"smiles": "CC1=NC(Nc2nc(C)c3ccccc3n2)=NC(C)(C)C1", "cytotoxicity": "1.1% (inactive)"}, {"smiles": "COC(=O)c1ccc(C)c(NC(=O)CN(c2ccc3c(c2)OCO3)S(C)(=O)=O)c1", "cytotoxicity": "-6.6% (inactive)"}, {"smiles": "COc1ccc(NC(=O)c2ccc(Cl)c(S(=O)(=O)N3CCc4ccccc4C3)c2)cn1", "cytotoxicity": "86.5% (active)"}, {"smiles": "O=C(Nc1ccc(N2CCOCC2)c(Cl)c1)c1ccco1", "cytotoxicity": "-5.7% (inactive)"}, {"smiles": "C=COC(=O)CSc1nc(-c2cccs2)ccc1C#N", "cytotoxicity": "26.7% (inactive)"}, {"smiles": "Cc1oc(-c2ccc(Cl)cc2)nc1CN1CCC(C(=O)NCc2cccnc2)CC1", "cytotoxicity": "-28.8% (inactive)"}, {"smiles": "Cc1ccc2[nH]c(=O)c(CN(Cc3nnnn3C3CCCC3)C3CCCCC3)cc2c1", "cytotoxicity": "9.3% (inactive)"}, {"smiles": "COc1ccc(CNCC(=O)Nc2cc(C)nn2-c2nc(C)cc(C)n2)cc1OC", "cytotoxicity": "52.9% (active)"}, {"smiles": "O=C1NC(c2ccc3c(c2)OCO3)Nc2ccccc21", "note": "(stereo not drawn)", "cytotoxicity": "10.6% (inactive)"}, {"smiles": "COc1cc2[nH]c(=O)n(CCC(=O)N3CCN(c4cccc(C)c4C)CC3)c(=O)c2cc1OC", "cytotoxicity": "0.4% (inactive)"}, {"smiles": "CC(NC(=O)NCC1CCCO1)(C(F)(F)F)C(F)(F)F", "note": "(stereo not drawn)", "cytotoxicity": "-16% (inactive)"}, {"smiles": "C=CCn1c(O)c(C2=c3ccccc3=NC2=O)s/c1=N/c1nccs1", "cytotoxicity": "-2.6% (inactive)"}, {"smiles": "COc1cccc2sc(Nc3nnc(-c4cccs4)o3)nc12", "cytotoxicity": "65.3% (active)"}, {"smiles": "CC1=C(C(=O)OC2CCCCCC2)C(c2ccc(C)o2)C2=C(CCCC2=O)N1", "note": "(stereo not drawn)", "cytotoxicity": "-13.9% (inactive)"}, {"smiles": "CC(=O)N1CCc2cc(S(=O)(=O)NCCN3CCC(C)CC3)ccc21", "cytotoxicity": "2.7% (inactive)"}, {"smiles": "O=C(CC(SCCO)c1ccc(F)cc1)c1ccco1", "note": "(stereo not drawn)", "cytotoxicity": "3.7% (inactive)"}, {"smiles": "O=C(Nc1ccc(N2CCN(C(=O)c3ccco3)CC2)c(Cl)c1)c1cccs1", "cytotoxicity": "16.9% (inactive)"}, {"smiles": "CN(C)c1ccc(-c2nn3c(-c4ccc(Cl)cc4)nnc3s2)cc1", "cytotoxicity": "-15.9% (inactive)"}, {"smiles": "Cc1ccc(NC(=O)c2ccco2)cc1NC(=O)CSc1nnc(-c2cccs2)n1C", "cytotoxicity": "-3.6% (inactive)"}, {"smiles": "Cc1nn(-c2nc3ccccc3s2)c(N)c1-c1ccccc1", "cytotoxicity": "6.1% (inactive)"}, {"smiles": "C=CCOc1nc2c(c(=O)n(C)c(=O)n2C)n1Cc1ccc(Cl)cc1", "cytotoxicity": "59.6% (active)"}, {"smiles": "O=C(COc1ccc(-c2nnco2)cc1)N1CCN(S(=O)(=O)c2ccc3ccccc3c2)CC1", "cytotoxicity": "-10.1% (inactive)"}, {"smiles": "Cc1ccc(S(=O)(=O)c2c(C)nn(C(C)(C)C)c2OC(=O)c2ccco2)cc1", "cytotoxicity": "14.5% (inactive)"}, {"smiles": "CC1=CC(C)(C)N2C(=O)C3(C(C#N)=C(N)Oc4cc(O)ccc43)c3cccc1c32", "note": "(stereo not drawn)", "cytotoxicity": "68.4% (active)"}, {"smiles": "COc1ccc2sc(C)nc2c1NC(C)=O", "cytotoxicity": "-5.3% (inactive)"}, {"smiles": "COc1ccc(S(=O)(=O)Nc2cccc(Cl)c2)cc1OC", "cytotoxicity": "13.9% (inactive)"}, {"smiles": "CCC(c1nnnn1Cc1ccco1)N(Cc1cc2cc(OC)ccc2[nH]c1=O)C1CCCCC1", "note": "(stereo not drawn)", "cytotoxicity": "97.7% (active)"}, {"smiles": "CCCn1nnc(NC(=O)COc2ccc(Cl)cc2)n1", "cytotoxicity": "-10.6% (inactive)"}, {"smiles": "COc1cc2nc(-c3cccs3)oc(=O)c2cc1OC", "cytotoxicity": "16.9% (inactive)"}, {"smiles": "COC(=O)c1ccc(Oc2c(C)oc3c(CN4CCN(C)CC4)c(O)ccc3c2=O)cc1", "cytotoxicity": "-9.6% (inactive)"}, {"smiles": "COc1ccc(C(CNC(=O)Cn2[nH]c(=O)c3ccccc3c2=O)N2CCCC2)cc1", "note": "(stereo not drawn)", "cytotoxicity": "1.8% (inactive)"}, {"smiles": "Cc1cc(=O)[nH]c(SCCOc2cccc(C(F)(F)F)c2)n1", "cytotoxicity": "-4.8% (inactive)"}, {"smiles": "Cc1ccc2oc(-c3ccc(NC(=O)c4ccc5c(c4)OCO5)cc3)nc2c1", "cytotoxicity": "71.1% (active)"}, {"smiles": "CC1C(=O)CCC1(C(=O)O)c1ccccc1", "note": "(stereo not drawn)", "cytotoxicity": "9.4% (inactive)"}, {"smiles": "CCCc1nc(SCC(=O)N2CCc3ccccc32)c2c(=O)n(C)c(=O)n(C)c2n1", "cytotoxicity": "5.3% (inactive)"}, {"smiles": "CCn1c2ccccc2c2cc(NC(=O)CSc3nnc(-c4ccccc4OC)n3N)ccc21", "cytotoxicity": "57.2% (active)"}, {"smiles": "Cc1nnc(SCC(=O)Nc2ncc(Cc3ccc(F)cc3)s2)n1N", "cytotoxicity": "-7.7% (inactive)"}, {"smiles": "Cc1nn(CCO)c2c1C(=O)CCC2", "cytotoxicity": "-9.1% (inactive)"}, {"smiles": "CCOC(=O)Cc1nnc(NC(=O)Nc2ccccc2)s1", "cytotoxicity": "5% (inactive)"}, {"smiles": "CSCCC(NC(=O)c1cc(CC(C)C)oc1C)C(=O)O", "note": "(stereo not drawn)", "cytotoxicity": "-17.8% (inactive)"}, {"smiles": "O=C(CCS(=O)(=O)c1ccccc1)Nc1nc2c(s1)COc1ccccc1-2", "cytotoxicity": "98.3% (active)"}, {"smiles": "CN1CCN(S(=O)(=O)c2ccc3c4c(cccc24)C(=O)N3)CC1", "cytotoxicity": "5.6% (inactive)"}, {"smiles": "CC(C)C[C@H](N)c1nnc(S(=O)(=O)Cc2cccc(F)c2)o1", "cytotoxicity": "19% (inactive)"}, {"smiles": "CCN(CC)S(=O)(=O)c1ccc(-c2nnc(SCC(=O)c3ccc(OC)cc3)o2)cc1", "cytotoxicity": "-7.3% (inactive)"}, {"smiles": "O=c1c2ccccc2nc(-c2ccccc2)n1CCCn1ccnc1", "cytotoxicity": "-10.6% (inactive)"}, {"smiles": "C=CCn1c(N)c(C(=O)OC(C)(C)C)c2nc3ccccc3nc21", "cytotoxicity": "8.7% (inactive)"}, {"smiles": "CCOC(=O)N1CCC(NCCNC(=O)c2cccs2)CC1", "cytotoxicity": "-6.4% (inactive)"}, {"smiles": "CCCOC(=O)c1ccc(-c2c(C)noc2-c2ccc(OC)cc2O)o1", "cytotoxicity": "-2.8% (inactive)"}, {"smiles": "COc1ccc(NC(=O)CSc2nc3ccccc3c(=O)n2-c2ccc3c(c2)OCO3)c(OC)c1", "cytotoxicity": "33.6% (inactive)"}, {"smiles": "Cc1nc2ccc(N3C(=O)CCC3=O)cc2[nH]1", "cytotoxicity": "-18.8% (inactive)"}, {"smiles": "COc1cccc(C=NCCNC(=O)c2nonc2N)c1O", "cytotoxicity": "9.3% (inactive)"}, {"smiles": "CCn1c(=O)cc(OCC(=O)N2CCCC2)c2ccccc21", "cytotoxicity": "-3% (inactive)"}, {"smiles": "Cc1cccc(-n2ncc3c(NCc4ccco4)ncnc32)c1", "cytotoxicity": "64.1% (active)"}, {"smiles": "Cc1cccc2cc3c(nc12)SC(=NCC1CCCO1)N(Cc1ccco1)C3", "note": "(stereo not drawn)", "cytotoxicity": "53.7% (active)"}, {"smiles": "COC(=O)C1=C(C)N(c2cccc(Cl)c2)C(=O)C1", "cytotoxicity": "-4.9% (inactive)"}, {"smiles": "COc1ccc(C2=Nn3c(nnc3-c3ccccc3)SC2)cc1OC", "cytotoxicity": "3.6% (inactive)"}, {"smiles": "CC(NC(=O)c1cccs1)c1ccc2c(c1)OCO2", "note": "(stereo not drawn)", "cytotoxicity": "-2.3% (inactive)"}, {"smiles": "O=C(O)C1C2CCC(C2)C1C(=O)Nc1nc2ccccc2s1", "note": "(stereo not drawn)", "cytotoxicity": "-5.1% (inactive)"}, {"smiles": "O=C(c1ccco1)N1CCN(c2nc(C(F)(F)F)nc3c2nnn3Cc2ccccc2)CC1", "cytotoxicity": "11.6% (inactive)"}, {"smiles": "CCC(=O)Nc1cc(C(=O)NCC2CCCN2CC)c(OC)cc1N(C)C", "note": "(stereo not drawn)", "cytotoxicity": "-2.6% (inactive)"}, {"smiles": "Cn1c(Cc2ccccc2)nnc1SCC(=O)Nc1ccccc1N1CCOCC1", "cytotoxicity": "2.9% (inactive)"}, {"smiles": "CCOC(=O)C1=C(C)NC2=C(C(=O)CCC2)C1c1ccc(N(C)C)cc1", "note": "(stereo not drawn)", "cytotoxicity": "1.2% (inactive)"}, {"smiles": "CCCCCN=Cc1c(C)[nH]n(-c2nc3ccccc3s2)c1=O", "cytotoxicity": "1.2% (inactive)"}, {"smiles": "O=C(NCC1CCCO1)C1CCC(CNS(=O)(=O)c2ccccc2)CC1", "note": "(stereo not drawn)", "cytotoxicity": "13.6% (inactive)"}, {"smiles": "Cc1cc(C(=O)NCc2ccccc2)c(=O)[nH]c1C", "cytotoxicity": "-2.3% (inactive)"}, {"smiles": "Fc1ccc2[nH]c3c(N4CCN(Cc5ccc6c(c5)OCO6)CC4)ncnc3c2c1", "cytotoxicity": "89.3% (active)"}]}]}
